Assay [1] is described as follows: NCI Yeast Anticancer Drug Screen. Data for the rad50 strain (AID 155).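 Further: 0% = growth of vehicle-only cultures of the same strain.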 The note with it: S. cerevisiae rad50 strain growth inhibition, stronger effect = higher value. The essentials:
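Relative growth inhibition (compound vs vehicle) was measured in yeast with a defined repair-gene alteration.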

Assay [2] can be described thus: NCI Yeast Anticancer Drug Screen. Data for the mec2-1 strain (AID 157). The note with it: S. cerevisiae mec2-1 strain, stronger effect = higher value. The essentials:
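mec2-1 yeast strain, carrying an alteration in DNA damage repair or cell cycle control, was exposed to compounds; growth inhibition was measured relative to vehicle-treated controls.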

A short description of assay [3]: NCI Yeast Anticancer Drug Screen. Data for the sgs1 mgt1 strain (AID 161).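 Further: 0% = growth of cultures given vehicle only.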 The note with it: S. cerevisiae sgs1 mgt1 strain, stronger effect = higher value. In a few lines:
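This yeast growth screen uses a strain with defined DNA-repair lesions; compound-treated growth is compared with vehicle-treated growth.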

Assay [4] is described as follows: NCI Yeast Anticancer Drug Screen. Data for the cln2 rad14 strain (AID 165).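 Further: 0% = growth equal to vehicle treated cultures.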 The note with it: S. cerevisiae cln2 rad14 strain, stronger effect = higher value. The essentials:
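Yeast carrying cln2 and rad14 alterations (cell cycle control and DNA damage repair) were exposed to compounds. Growth inhibition was measured against vehicle-treated controls.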

A short description of assay [5]: NCI Yeast Anticancer Drug Screen. Data for the bub3 strain (AID 167). The note with it: S. cerevisiae bub3 mutant strain, stronger effect = higher value. In a few lines: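 Screening used yeast with an engineered genetic alteration affecting cell cycle control. Compound-exposed cultures were compared with vehicle cultures, and reduced growth was taken as inhibition.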
Assay [6] can be described thus: NCI Yeast Anticancer Drug Screen. Data for the mlh1 rad18 strain (AID 175). The note with it: S. cerevisiae mlh1 rad18 strain growth inhibition, stronger effect = higher value. In a few lines:
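Growth inhibition of the yeast strain was measured after compound exposure and expressed relative to vehicle-treated controls. The strain carries defined defects in DNA damage repair.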

Setting [7] is: at 5.0 µM (retest, dose inferred, filed as 0.5).
Setting [8] is: at 50.0 µM (retest, dose inferred, filed as 5.0).

The values that follow come from PubChem BioAssay (NCI).

This is part of a sample that, as a whole, favours compounds with a hit. Of some 79,000 tested, about 15% had one in any assay. A number with no mark means an inactive call. The source made the active and inactive calls. No stated cut-off is given here; in the data, active means growth inhibition above about 70%; inactive means the rest.

Take `COc1cc(C(=O)OCC(C)C)ccc1O`: the growth inhibition was 3% in assay [1] (setting [7]); 33% in assay [1] (setting [8]); 15.1% in assay [1] (at 50.0 µM); 3% in assay [2] (setting [7]); 4% in assay [2] (setting [8]); 6.2% in assay [2] (at 50.0 µM). The growth inhibition in assay [3] (setting [7]) was 2%; in assay [3] (setting [8]), 8%; in assay [3] (at 50.0 µM), 2.8%; in assay [4] (setting [7]), 2%; in assay [4] (setting [8]), 14%; in assay [4] (at 50.0 µM), -16.1%. Moreover, the growth inhibition was 96% (active) in assay [5] (setting [7]); 98% (active) in assay [5] (setting [8]); 45.3% in assay [5] (at 50.0 µM); -5% in assay [6] (setting [7]); 13% in assay [6] (setting [8]); 3.3% in assay [6] (at 50.0 µM).
`CCOCCNc1ncnc2c1cnn2C`: the growth inhibition in assay [1] (setting [7]) is 2%; in assay [1] (setting [8]), -5%; in assay [1] (at 50.0 µM), -1.1%; in assay [2] (setting [7]), -4%; in assay [2] (setting [8]), -3%; in assay [2] (at 50.0 µM) it was -18.4%. For the same molecule, the growth inhibition in assay [3] (setting [7]) is -16%; in assay [3] (setting [8]) it was -6%; in assay [3] (at 50.0 µM), 13.1%; in assay [4] (setting [7]), -5%; in assay [4] (setting [8]), -1%; in assay [4] (at 50.0 µM), -0.35%. Further, the growth inhibition is 0% in assay [5] (setting [7]); 2% in assay [5] (setting [8]); 8% in assay [5] (at 50.0 µM); 3% in assay [6] (setting [7]); -1% in assay [6] (setting [8]); 39% in assay [6] (at 50.0 µM).
Turning to `Cc1cc(N=O)c(NO)cc1C`, the growth inhibition in assay [1] (setting [7]) is 3%; in assay [1] (setting [8]) it was 29%; in assay [1] (at 50.0 µM) it was 95.8% (active); in assay [2] (setting [7]), 16%; in assay [2] (setting [8]), 29%; in assay [2] (at 50.0 µM), 79.7% (active). In addition, the growth inhibition in assay [3] (setting [7]) was 6%; in assay [3] (setting [8]) it was 22%; in assay [3] (at 50.0 µM), 79.7% (active); in assay [4] (setting [7]), 2%; in assay [4] (setting [8]) it was 16%; in assay [4] (at 50.0 µM), 65.7%. Further, the growth inhibition in assay [5] (setting [7]) is 28%; in assay [5] (setting [8]), 61%; in assay [5] (at 50.0 µM), 92.5% (active); in assay [6] (setting [7]), 18%; in assay [6] (setting [8]), 81% (active); in assay [6] (at 50.0 µM), 88.8% (active).
In the case of `Oc1cc2ccccc2cc1O`, the growth inhibition was 6% in assay [1] (setting [7]); 90% (active) in assay [1] (setting [8]); 95.5% (active) in assay [1] (at 50.0 µM); 5% in assay [2] (setting [7]); 77% (active) in assay [2] (setting [8]); 86% (active) in assay [2] (at 50.0 µM). In addition, the growth inhibition in assay [3] (setting [7]) is 2%; in assay [3] (setting [8]) it was 88% (active); in assay [3] (at 50.0 µM), 93.8% (active); in assay [4] (setting [7]), 3%; in assay [4] (setting [8]), 90% (active); in assay [4] (at 50.0 µM) it was 92.4% (active). Moreover, the growth inhibition in assay [5] (setting [7]) was 5%; in assay [5] (setting [8]), 92% (active); in assay [5] (at 50.0 µM) it was 96.1% (active); in assay [6] (setting [7]), 5%; in assay [6] (setting [8]) it was 93% (active); in assay [6] (at 50.0 µM), 96% (active).
Take `COC(=O)c1ccc2ccccc2c1C(=O)c1ccc(F)cc1`: the growth inhibition in assay [1] (setting [7]) was -1%; in assay [1] (setting [8]) it was 94% (active); in assay [1] (at 50.0 µM), 96.8% (active); in assay [2] (setting [7]), 2%; in assay [2] (setting [8]) it was 96% (active); in assay [2] (at 50.0 µM), 95.5% (active). Also, the growth inhibition in assay [3] (setting [7]) was 4%; in assay [3] (setting [8]) it was 95% (active); in assay [3] (at 50.0 µM), 96.2% (active); in assay [4] (setting [7]) it was 11%; in assay [4] (setting [8]), 90% (active); in assay [4] (at 50.0 µM) it was 61.7%. In addition, the growth inhibition was 25% in assay [5] (setting [7]); 97% (active) in assay [5] (setting [8]); 97.4% (active) in assay [5] (at 50.0 µM); 2% in assay [6] (setting [7]); 95% (active) in assay [6] (setting [8]); 95% (active) in assay [6] (at 50.0 µM).
On to `O=C1C=CC(=O)c2c1cc1ccccc1c2O`, for which the growth inhibition in assay [1] (setting [7]) is 19%; in assay [1] (setting [8]), 97% (active); in assay [1] (at 50.0 µM) it was 4.45%; in assay [2] (setting [7]), 15%; in assay [2] (setting [8]), 99% (active); in assay [2] (at 50.0 µM) it was -10.8%. Moreover, the growth inhibition in assay [3] (setting [7]) was 6%; in assay [3] (setting [8]), 98% (active); in assay [3] (at 50.0 µM), 1.4%; in assay [4] (setting [7]), 6%; in assay [4] (setting [8]), 44%; in assay [4] (at 50.0 µM) it was 27.4%. Also, the growth inhibition in assay [5] (setting [7]) was 22%; in assay [5] (setting [8]), 96% (active); in assay [5] (at 50.0 µM), -5.75%; in assay [6] (setting [7]), 19%; in assay [6] (setting [8]), 97% (active); in assay [6] (at 50.0 µM), 30.6%.
Take `CCN1CCNc2c3cc(OC)ccc3nc3c([N+](=O)[O-])ccc1c23`: the growth inhibition in assay [1] (setting [7]) was -10%; in assay [1] (setting [8]), 37%; in assay [1] (at 50.0 µM), 42.2%; in assay [2] (setting [7]), -19%; in assay [2] (setting [8]), 7%; in assay [2] (at 50.0 µM) it was 15.2%. Also, the growth inhibition in assay [3] (setting [7]) was -9%; in assay [3] (setting [8]), 0%; in assay [3] (at 50.0 µM), 39.8%; in assay [4] (setting [7]) it was -2%; in assay [4] (setting [8]) it was 40%; in assay [4] (at 50.0 µM) it was 7.8%. The growth inhibition is 1% in assay [5] (setting [7]); 2% in assay [5] (setting [8]); -3.6% in assay [5] (at 50.0 µM); -41% in assay [6] (setting [7]); 41% in assay [6] (setting [8]); 71.7% (active) in assay [6] (at 50.0 µM).
With `COC(=O)/C=C(\NC1CC(OC2C[C@](O)(C(C)=O)Cc3c(O)c4c(c(O)c32)C(=O)c2c(OC)cccc2C4=O)OC(C)C1O)C(=O)OC` (some centres not stated), the growth inhibition in assay [1] (setting [7]) is 25%; in assay [1] (setting [8]), 97% (active); in assay [1] (at 50.0 µM), 97.5% (active); in assay [2] (setting [7]) it was 15%; in assay [2] (setting [8]), 98% (active); in assay [2] (at 50.0 µM), 97.7% (active). The growth inhibition in assay [3] (setting [7]) was -3%; in assay [3] (setting [8]) it was 97% (active); in assay [3] (at 50.0 µM), 97.7% (active); in assay [4] (setting [7]), 2%; in assay [4] (setting [8]), 96% (active); in assay [4] (at 50.0 µM), 94.9% (active). The growth inhibition in assay [5] (setting [7]) is 7%; in assay [5] (setting [8]), 98% (active); in assay [5] (at 50.0 µM) it was 74.2% (active); in assay [6] (setting [7]) it was -6%; in assay [6] (setting [8]), 98% (active); in assay [6] (at 50.0 µM), 98.3% (active).
In the case of `O=Cc1[nH]c(=S)[nH]c(=O)c1CCCc1ccccc1`, the growth inhibition is -15% in assay [1] (setting [7]); 79% (active) in assay [1] (setting [8]); 95.8% (active) in assay [1] (at 50.0 µM); -7% in assay [2] (setting [7]); 90% (active) in assay [2] (setting [8]); 78.2% (active) in assay [2] (at 50.0 µM). Further, the growth inhibition was 15% in assay [3] (setting [7]); 97% (active) in assay [3] (setting [8]); 98.5% (active) in assay [3] (at 50.0 µM); 17% in assay [4] (setting [7]); 92% (active) in assay [4] (setting [8]); 82.3% (active) in assay [4] (at 50.0 µM). For the same molecule, the growth inhibition in assay [5] (setting [7]) was 5%; in assay [5] (setting [8]), 95% (active); in assay [5] (at 50.0 µM) it was 85% (active); in assay [6] (setting [7]) it was 11%; in assay [6] (setting [8]), 97% (active); in assay [6] (at 50.0 µM) it was 98.2% (active).
